According to PubChem BioAssay AID652010 (The Scripps Research Institute Molecular Screening Center, 2013):
In all, about 370,000 compounds went through this assay and about 4,100 (1.1%) were called active. The full list was thinned out, with actives kept by preference. A number with no mark means an inactive call.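 The calls were made as follows: active = inhibition above the mean over all tested compounds plus 3 SD (cut at about 3.6% in these data); inactive = the rest.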

Assay: DAX1 (NR0B1) inhibitors on StAR promoter, primary screen, cell-based, luminescence, SF-1 (NR5A1), full-length DAX-1 (AID 652010);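 also: 0% = DAX-1 cells with DMSO and 100% = cells lacking DAX-1 with DMSO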
Conditions: HEK293T StAR-luciferase reporter, SF-1/DAX-1 repression relief; at 6.8 µM; stronger effect = higher value

Row | Structure (SMILES) | inhibition
1 | CCOc1ccccc1NC(=O)CCc1nnc2ccc(NCc3ccco3)nn12 | -0.55%
2 | CC[C@]1(O)C[C@@H]2CN(CCc3c([nH]c4ccccc34)[C@@](C(=O)OC)(c3cc4c(cc3OC)N(C)[C@H]3[C@@](O)(C(=O)OC)[C@H](OC(C)=O)[C@]5(CC)C=CCN6CC[C@]43[C@@H]65)C2)C1 | 9.42% (active)
3 | CCCNC(=O)Nc1ccc2c(c1)C(=O)N(C)[C@H]1CC[C@H](CC(=O)NCC3CCCCC3)O[C@@H]1CO2 | -0.63%
4 | CC(C)=CCc1c(O)c(CC=C(C)C)c2occ(-c3ccc(O)cc3)c(=O)c2c1O | 0.21%
5 | Cc1ccc(CS(=O)Cc2ccc(C(=O)N3CCOCC3)o2)cc1 (stereo not drawn) | -0.29%
6 | Cc1cc(Br)cn2c(Cc3ccccc3C(F)(F)F)c(-c3ccc(Cl)cc3)nc12 | -1.19%
7 | Cc1cccc(NC(=O)C[C@H]2CC[C@H]3[C@@H](COc4ccc(NC(=O)Nc5ccccc5)cc4C(=O)N3C)O2)c1 | 0%
8 | Cc1ccc(-n2c(SCC(=O)Nc3ccc(S(=O)(=O)Nc4nccs4)cc3)nnc2-c2ccncc2)cc1 | -0.77%
9 | CC(C)(C)c1ccc(CSc2nnc(-c3cccs3)o2)cc1 | -0.57%
10 | NNc1cccc(C=Cc2ccccc2)cc1=O | 4.11% (active)
11 | Cc1ccc(Cn2cc(CN3[C@@H](C)COc4cc(Br)ccc4S3(=O)=O)nn2)cc1 | -0.52%
12 | COC(=O)c1cc(S(=O)(=O)N2CCN(C(=O)C3CCCO3)CC2)cn1C (stereo not drawn) | 0.73%
13 | COc1ccc(N/N=C2/CCCCC2=O)cc1 | 4.31% (active)
14 | CC1CCN(CCCNC(=O)CN2C(=O)CSc3ccc(S(=O)(=O)N4CCCCC4)cc32)CC1 | 4.58% (active)
15 | CC(C)(C)c1ccc(S(=O)(=O)NCC2CCN(C(=O)C(=O)c3cc4ccccc4o3)CC2)cc1 | -1.6%
16 | O=C(NNC(=S)NC1CCCCC1)c1ccccc1Cl | 2.28%
17 | C=CCN1C(=O)[C@H](CC(=O)NCCCN2CCCC2=O)[C@@]2(C(=O)OCC)CCCC=C12 | 0.2%
18 | O=C(Cn1[nH]c(=O)c2ccccc2c1=O)Nc1cccc(-c2nnc3n2CCCCC3)c1 | -0.2%
19 | COc1ccc2c(C(C)c3ccc(N)cc3)cn(C)c2c1 (stereo not drawn) | 0.02%
20 | O=C(NCc1ccccc1Cl)C1CCCN1S(=O)(=O)c1ccc(F)cc1 (stereo not drawn) | -0.27%
21 | COc1ccccc1CN(C)C(=O)c1cc2ccccc2o1 | -0.34%
22 | O=S1(=O)c2c(cccc2N2CCCC2)O[C@H](COCc2ccccc2)CN1C1CC1 | -1.16%

Row | Structure (SMILES) | inhibition
23 | Cc1ccc(Cc2c(-c3ccc(C)cc3)nc3c4ccccc4ccn23)cc1 | -1.54%
24 | Cc1cc(C)c(C)c(S(=O)(=O)N2CCN(C(=O)c3ccc4c(=O)n5c(nc4c3)CCC5)CC2)c1C | 5.04% (active)
25 | Cc1cc(Br)cn2c(Cc3ccccc3C(F)(F)F)c(-c3ccc(C#N)cc3)nc12 | -0.14%
26 | COC(C(=O)Nc1ccc(S(=O)(=O)Nc2ccc(C)c(C)c2)cc1)c1ccccc1 (stereo not drawn) | -1.03%
27 | CCc1ccc(NC(=O)N2CCc3ccccc3C2)cc1 | 6% (active)
28 | O=C(NCc1cccs1)c1ccc2c(c1)ncn2C1CCCC1 | 0.35%
29 | O=C(NCc1ccco1)c1nn2cccnc2c1Cl | 0.65%
30 | CCOC(=O)N1CCN(C(=O)C2CCN(S(C)(=O)=O)CC2)CC1 | 0.3%
31 | Cc1cccc(-n2c(O)c(C=Nc3ccccc3N)c(=O)[nH]c2=O)c1 | 3.64% (active)
32 | O=C1c2ccccc2C(c2nc3ccccc3[nH]2)N1c1ccccc1 (stereo not drawn) | -1.53%
33 | CC(c1ccc(N)cc1)c1cn(C)c2ccccc12 (stereo not drawn) | -0.01%
34 | O=C(COC(=O)Cc1ccccc1F)NCCc1ccccc1 | 1.4%
35 | O=C(c1cnn(-c2ccc(Cl)cc2)c1)c1ccccc1O | 6.14% (active)
36 | O=C(CN1C(=O)c2ccccc2S1(=O)=O)N1CCc2ccccc21 | -2.91%
37 | CC(NCc1ccco1)C(=O)N1CCCCC1 (stereo not drawn) | -0.66%
38 | COc1ccc(-n2c(SCC(=O)NC3CCCC3)nnc2-c2ccncc2)cc1 | -0.56%
39 | COc1ccc(Cn2ccc3ccc(-c4ccc5ccn(Cc6ccccc6C)c5c4)cc32)cc1 | -0.33%
40 | O=C1/C(=C\Nc2ccccc2)CCN1c1ncccn1 | 0.43%
41 | Brc1ccc(COCCc2cn(Cc3ccccc3)c3ccccc23)cc1 | 1.27%
42 | O=C(/C=C/c1ccccc1)Nc1nnc(SCC(=O)c2ccc3ccccc3c2)s1 | 0.17%
43 | Cc1cc(C#N)c(SCC(N)=O)nc1-c1ccc(F)cc1 | 0.32%
44 | Cc1ccc(Cn2cc(COC(=O)N(C)Cc3ccccc3)nn2)cc1 | -0.12%

Row | Structure (SMILES) | inhibition
45 | O=C(CCc1ccccc1)Nc1ncc([N+](=O)[O-])s1 | 4.52% (active)
46 | COc1ccc(NC(=O)C2=CC(c3ccc(OC)c(OC)c3)=NS(=O)(=O)N2C)cc1 | -5%
47 | CC(c1nnc(SCC(=O)Nc2sccc2C#N)n1-c1ccc(Cl)cc1)N(C)C (stereo not drawn) | 0.06%
48 | O=C(NN=Cc1ccco1)C(=O)Nc1ccc(Cl)c([N+](=O)[O-])c1 | 0.2%
49 | O=C(CSc1cccc[n+]1[O-])c1ccc(-c2ccccc2)cc1 | 6.13% (active)
50 | O=C(Nc1cccc(F)c1)c1coc(=O)c(Br)c1 | 0.24%
51 | Cc1nn2c(c1-c1ccccc1)N=C(c1ccco1)CC2c1ccccc1 (stereo not drawn) | -0.86%
52 | Cc1ccc2nc(-c3ccc(NC(=O)CN(C)S(=O)(=O)c4ccccc4)cc3)sc2c1 | 3.65% (active)
53 | O=C(O)C1CC=CCC1C(=O)NCCc1ccccc1 (stereo not drawn) | -0.12%
54 | CCCCCCCCN1C(=O)[C@@H](CC(=O)N2CCN(C(=O)OCC)CC2)C[C@@]2(C(=O)OC)C1=C[C@H](C1CCCC1)O[C@@H]2C | 0.13%
55 | O=C(Nc1cccc(Cl)c1Cl)c1ccccc1NC(=O)C1CC=CCC1C(=O)O (stereo not drawn) | 1.73%
56 | Cc1ccccc1Nc1nc(N)nc(COC(=O)CCC(=O)c2ccc(F)cc2)n1 | 1.74%
57 | Cc1c(C(=O)NC2CCCCC2)oc2ccccc12 | 0.4%
58 | Cc1ccccc1CS(=O)(=O)Cc1ccc(C(=O)Nc2ccc(Cl)cc2)o1 | -3.88%
59 | COC(=O)c1ccc(CSc2nnc(NC(C)C)s2)cc1 | -0.08%
60 | O=C(N[C@H](C(=O)N1CCC[C@H]1C(=O)NCCc1ccccc1Cl)c1ccccc1)c1ccccc1 | -0.28%
61 | c1ccc2sc(NN=C3CCCC3)nc2c1 | 4.11% (active)
62 | Cc1ccsc1C(=O)OCC(=O)NCCc1ccccc1 | 3.66% (active)
63 | CC(C)CSc1nnc(-c2cccnc2)n1Cc1ccccc1 | -1.22%
64 | CSc1ccc(CNC(=O)C2(C)CCCN2C)cc1 (stereo not drawn) | -0.07%
65 | COc1ccc(C(=O)NCCSc2ccccc2C)cc1 | 2.33%
66 | COC(=O)c1cccc(Cn2ccc3ccc(-c4ccc5ccn(C(=O)c6ccccc6C)c5c4)cc32)c1 | -1.7%

Row | Structure (SMILES) | inhibition
67 | O=C(Nc1ccc(Cl)c(Cl)c1)c1ccccc1NC(=O)C1CC=CCC1C(=O)O (stereo not drawn) | 9.09% (active)
68 | O=C(CC1C(=O)NCCN1Cc1ccc(-c2ccccc2)cc1)NCC1CCOCC1 (stereo not drawn) | -0.29%
69 | O=C(CCCCCN1C(=O)C2C3C=CC(C3)C2C1=O)Nc1ccccn1 (stereo not drawn) | -0.18%
70 | O=c1c(-c2ccccc2)coc2cc(O)ccc12 | 3.75% (active)
71 | CC(C)c1ccc(/C=C2\NC(=O)NC2=O)cc1 | 0.05%
72 | C(=N\Nc1ccc2ccccc2n1)/c1ccc2c(c1)OCO2 | 8.27% (active)
73 | COc1ccnc(NC(=S)N2CCN(c3ncc(C(F)(F)F)cc3Cl)CC2)c1 | -0.4%
74 | Cc1ccc(CN2CCCCC(NC(=O)C3CCCCC3)C2=O)cc1 (stereo not drawn) | -1.69%
75 | O=C(CCCCCN1C(=O)C2C3C=CC(C3)C2C1=O)Nc1ccccc1 (stereo not drawn) | 1.39%
76 | Cc1cnc(C(=O)OCC(=O)NCCCc2ccccc2)cn1 | 1.25%
77 | CC(=O)N1CCCN(C2=Nc3ccccc3Sc3ccccc32)CC1 | -0.16%
78 | O=C1[C@@H]2C(c3cccnc3)=NO[C@@H]2C(=O)N1c1ccc(Cl)cc1Cl | -0.39%
79 | C=CCN1[C@H](CC(C)C)COc2cccc(N3CCCC3)c2S1(=O)=O | -1.88%
80 | COc1cc(NC(=O)c2ccc(-c3csc(C)n3)cc2)c(OC)cc1Cl | 0.05%
81 | Cc1c(NC(=O)Nc2cccc([N+](=O)[O-])c2)c(=O)n(-c2ccccc2)n1C | -3.53%
82 | Cc1ccc(C(=O)NNC(=O)c2ccc3c(c2)OCCO3)cc1 | 5.23% (active)
83 | CN(C)S(=O)(=O)c1cc(C(=O)Nc2ccn(C)n2)c(Cl)cc1Cl | -0.84%
84 | Cc1ccnc(NC(=O)Cn2ccc([N+](=O)[O-])n2)c1 | 0.11%
85 | COCCCNC(=O)CN1C(=O)CSc2ccc(S(=O)(=O)N3CCOCC3)cc21 | 0.4%
86 | FC(F)(F)c1cccc(Cn2ccc3ccc(-c4ccc5ccn(Cc6ccccc6)c5c4)cc32)c1 | -1.01%
87 | O=S(=O)(Nc1cccc(-c2ccc(N3CCOCC3)nn2)c1)c1ccc(Cl)c(Cl)c1 | 0.25%
88 | Cc1ccc(-n2c(SCC(=O)Nc3ccc(S(=O)(=O)Nc4nccs4)cc3)nnc2-c2cccnc2)cc1 | 0.65%
